Inconclusive results are not listed. Active and inactive are the calls of the source. Calls come from the whole dose curve; as a rule, active = well fitted cell-killing curve with a large enough effect; inconclusive = small, poorly fitted or top-dose-only effect, or effect the other way; inactive = flat fitted curve, though single readings scatter.
What follows are compounds tested on OV90 (assay: Primary qHTS to identify gynecologic anti-cancer compounds using libraries of approved drugs and bioactive compounds (AID 1345084; note: nearly all actives have a fitted effect of over 55% in size)). Details: Gynecologic cancer cell panel viability, ATPlite luminescence, 48 h; series mostly up to 57.5 µM; activity change, negative = cytotoxicity: at the top concentration.
Procedure, shortened: (§1)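 Cells, 1,000 per well, plated 16 h, then exposed 48 h at 37 C to compounds. Viability by ATPlite luminescence after 15 min at room temperature.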
% is set by controls: 0 for no effect and ±100 for the full control effect; potency is the fitted concentration of half-maximal effect.

Structure (SMILES) | Potency | activity change, negative = cytotoxicity
Cc1ccc(C(=O)Nc2cccc(C(F)(F)F)c2)cc1-c1ccc2nc(NCCN3CCOCC3)ncc2c1 | 6.31 µM (active) | 
Cc1cn2c(-c3cn[nH]c3)cnc2c(Nc2ccc(C(=O)N3CCNCC3)cc2F)n1 |  | -14.9% (inactive)
Cc1ccc(CN2CCNCC2)cc1NC(=O)CNc1ccc(F)c(F)c1 |  | 5.77% (inactive)
CNC(=O)c1ccc(-c2cnc3ncc(Cc4ccc5ncccc5c4)n3n2)cc1F |  | 1.07% (inactive)
Cn1c(=O)n(-c2ccc(C(C)(C)C#N)cc2)c2c3cc(-c4cnc5ccccc5c4)ccc3ncc21 | 1.41 µM (active) | 
CCOc1ccccc1OCCNC(C)Cc1ccc(OC)c(S(N)(=O)=O)c1 (centres undefined) |  | -24.7% (inactive)
N#Cc1c(O)c2c(-c3ccc(-c4ccccc4O)cc3)csc2[nH]c1=O |  | 3.42% (inactive)
CN(C1CCc2c(c3ccccc3n2CC(=O)O)C1)S(=O)(=O)c1ccc(F)cc1 (centres undefined) | inactive | 
COc1cc(C)c(Sc2cnc(NC(=O)c3ccc(CNC(C)C(C)C)cc3)s2)cc1C(=O)N1CCN(C(C)=O)CC1 (centres undefined) |  | -25.6% (inactive)
CCCn1c(=O)c2[nH]c(-c3cnn(Cc4cccc(C(F)(F)F)c4)c3)nc2n(CC)c1=O |  | 1.28% (inactive)
O=C(O)Cn1nnc(-c2cc(N3CCC(Oc4cc(F)ccc4Br)CC3)no2)n1 |  | -2.38% (inactive)
COc1ccc2c(c1)CC[C@@H](CN(C)CC(=O)O)[C@H]2c1ccccc1 |  | 7.72% (inactive)
CC(C)(C)c1cc(NC(=O)Nc2ccc(-c3cn4c(n3)sc3cc(OCCN5CCOCC5)ccc34)cc2)no1 |  | -27.6% (inactive)
Cc1c(CN2CCN(S(C)(=O)=O)CC2)sc2c(N3CCOCC3)nc(-c3cnc(N)nc3)nc12 | 1.41 µM (active) | 
COc1ccc(-c2cc3c(C)nc(N)nc3n(C3CCC(OCCO)CC3)c2=O)cn1 (centres undefined) | 2 µM (active) | 
Cc1ccc(NC(=O)C2(c3ccc4c(c3)OC(F)(F)O4)CC2)nc1-c1cccc(C(=O)O)c1 |  | 1.23% (inactive)
CC(O)C1C(=O)N2C(C(=O)O)=C(SC3CNC(C(=O)N(C)C)C3)C(C)C12 (centres undefined) |  | 5.96% (inactive)
COc1cc(Nc2ncc(F)c(Nc3ccc4c(n3)N(COP(=O)(O)O)C(=O)C(C)(C)O4)n2)cc(OC)c1OC | 12.6 µM (active) | 
O=C(c1cncc(Br)c1)N1CCC(N2CCCC2)CC1 |  | 4.5% (inactive)
CCNC(=O)Nc1ccc2ncc(Nc3ccc(C)cc3)nc2n1 |  | -1.42% (inactive)

Structure (SMILES) | Potency | activity change, negative = cytotoxicity
Cc1nc(N)ncc1-c1nc(N2CCOCC2)c2sc(C(C)(C)O)cc2n1 | 3.55 µM (active) | 
C=CC(=O)Nc1cccc(Oc2nc(Nc3ccc(N4CCN(C)CC4)cc3OC)ncc2Cl)c1 |  | -3.63% (inactive)
COC(=O)Nc1ccc(-c2nc(N3CCOCC3)c3cnn(C4CCN(Cc5cccnc5)CC4)c3n2)cc1 | 4.47 µM (active) | 
COc1cccc(-c2ccc(NC(=O)C3=C(C(=O)O)CCC3)c(F)c2)c1 |  | -23.5% (inactive)
Cc1c(Cn2c(C)nc3c(C(=O)O)cc(N4CCOCC4)cc32)cccc1C(F)(F)F |  | -5.8% (inactive)
CCCCCCCCCC(=O)N[C@@H](Cc1c[nH]c2ccccc12)C(=O)N[C@H](CC(N)=O)C(=O)N[C@@H](CC(=O)O)C(=O)N[C@@H]1C(=O)NCC(=O)N[C@@H](CCCN)C(=O)N[C@@H](CC(=O)O)C(=O)N[C@H](C)C(=O)N[C@@H](CC(=O)O)C(=O)NCC(=O)N[C@H](CO)C(=O)N[C@@H]([C@@H](C)CC(=O)O)C(=O)N[C@@H](CC(=O)c2ccccc2N)C(=O)O[C@@H]1C |  | 5.48% [at 25.3 µM] (inactive)
CCCCCN(CCC12CC3CC(CC(C3)C1)C2)C(=O)NCCCc1ccncc1 |  | 13.3% (inactive)
O=C1CCC[C@@H]2[C@H]3CCC[N+]4([O-])CCC[C@@H](CN12)[C@@H]34 (some centres undefined) |  | -0.633% (inactive)
C[C@]1(CO)CN(c2cc(C(=O)Nc3ccc4c(c3)-c3c(c(C(N)=O)nn3-c3ccc(F)cc3)CC4)c(Cl)cn2)C[C@@]1(C)CO |  | 0.197% (inactive)
Clc1cccc(-n2nnnc2NCc2ccccc2Oc2ccccn2)c1Cl |  | -14.5% (inactive)
CCCNC(=O)Nc1ccc(Oc2ncnc3cc(OC)c(OC)cc23)cc1Cl |  | -9.79% (inactive)
CNC(=O)c1ccc(N2C(=S)N(c3cnc(C#N)c(C(F)(F)F)c3)C(=O)C23CCC3)cc1F |  | -4.66% (inactive)
C[C@]12CC[C@H](O)CC1=CCC1C2CC[C@]2(C)C(n3cnc4ccccc43)=CCC12 (some centres undefined) |  | 5.73% (inactive)
Clc1cccc(-c2nnnn2Cc2cccnc2)c1Cl |  | 3.94% (inactive)
CC(=O)c1c(C)c2cnc(Nc3ccc(N4CCNCC4)cn3)nc2n(C2CCCC2)c1=O |  | 15% [at 6.55 µM] (inactive)
COc1ccc(OC)c(-c2nnc3ccc(-c4ccc(OC)c(O[C@@H]5CCOC5)c4)nn23)c1 |  | -25.5% (inactive)
OCc1ccc(-c2ccc(-c3ccc(CO)s3)o2)s1 | 3.16 µM (active) | 
CC(C)c1noc(N2CCC(COc3ccc(-c4ccc(S(C)(=O)=O)cc4)nc3)CC2)n1 |  | 2.8% (inactive)
COc1cc2c(Oc3ccc(NC(=O)C4(C(=O)Nc5ccc(F)cc5)CC4)cc3F)ccnc2cc1OCCCN1CCOCC1 | 12.6 µM (active) | 

These compounds were tested on PA-1 in the same assay as above. Details: Gynecologic cancer cell panel viability, ATPlite luminescence, 48 h; series mostly up to 57.5 µM; activity change, negative = cytotoxicity: at the top concentration.
Procedure, shortened: as §1

Structure (SMILES) | Potency | activity change, negative = cytotoxicity
Cc1ccc(C(=O)Nc2cccc(C(F)(F)F)c2)cc1-c1ccc2nc(NCCN3CCOCC3)ncc2c1 | 12.6 µM (active) | 
Cc1ccc(CN2CCNCC2)cc1NC(=O)CNc1ccc(F)c(F)c1 |  | 3.2% (inactive)
CNC(=O)c1ccc(-c2cnc3ncc(Cc4ccc5ncccc5c4)n3n2)cc1F |  | 17.1% (inactive)
CCOc1ccccc1OCCNC(C)Cc1ccc(OC)c(S(N)(=O)=O)c1 (centres undefined) |  | 17.1% (inactive)
N#Cc1c(O)c2c(-c3ccc(-c4ccccc4O)cc3)csc2[nH]c1=O |  | 12.3% (inactive)
CN(C1CCc2c(c3ccccc3n2CC(=O)O)C1)S(=O)(=O)c1ccc(F)cc1 (centres undefined) | inactive | 
COc1cc(C)c(Sc2cnc(NC(=O)c3ccc(CNC(C)C(C)C)cc3)s2)cc1C(=O)N1CCN(C(C)=O)CC1 (centres undefined) | 22.4 µM (active) | 
CCCn1c(=O)c2[nH]c(-c3cnn(Cc4cccc(C(F)(F)F)c4)c3)nc2n(CC)c1=O |  | 1.27% (inactive)
O=C(O)Cn1nnc(-c2cc(N3CCC(Oc4cc(F)ccc4Br)CC3)no2)n1 |  | 1.9% (inactive)
COc1ccc2c(c1)CC[C@@H](CN(C)CC(=O)O)[C@H]2c1ccccc1 |  | 12.9% (inactive)
CC(C)(C)c1cc(NC(=O)Nc2ccc(-c3cn4c(n3)sc3cc(OCCN5CCOCC5)ccc34)cc2)no1 |  | 8.08% (inactive)
Cc1c(CN2CCN(S(C)(=O)=O)CC2)sc2c(N3CCOCC3)nc(-c3cnc(N)nc3)nc12 | 1.58 µM (active) | 
COc1ccc(-c2cc3c(C)nc(N)nc3n(C3CCC(OCCO)CC3)c2=O)cn1 (centres undefined) | 2.51 µM (active) | 
Cc1ccc(NC(=O)C2(c3ccc4c(c3)OC(F)(F)O4)CC2)nc1-c1cccc(C(=O)O)c1 |  | 2.84% (inactive)
CC(O)C1C(=O)N2C(C(=O)O)=C(SC3CNC(C(=O)N(C)C)C3)C(C)C12 (centres undefined) |  | 8.11% (inactive)
COc1cc(Nc2ncc(F)c(Nc3ccc4c(n3)N(COP(=O)(O)O)C(=O)C(C)(C)O4)n2)cc(OC)c1OC | 11.2 µM (active) | 
O=C(c1cncc(Br)c1)N1CCC(N2CCCC2)CC1 |  | 21.6% (inactive)
CCNC(=O)Nc1ccc2ncc(Nc3ccc(C)cc3)nc2n1 |  | -11.5% (inactive)

Structure (SMILES) | Potency | activity change, negative = cytotoxicity
Cc1nc(N)ncc1-c1nc(N2CCOCC2)c2sc(C(C)(C)O)cc2n1 | 7.94 µM (active) | 
C=CC(=O)Nc1cccc(Oc2nc(Nc3ccc(N4CCN(C)CC4)cc3OC)ncc2Cl)c1 |  | -2.14% (inactive)
COC(=O)Nc1ccc(-c2nc(N3CCOCC3)c3cnn(C4CCN(Cc5cccnc5)CC4)c3n2)cc1 | 15.8 µM (active) | 
Cc1c(Cn2c(C)nc3c(C(=O)O)cc(N4CCOCC4)cc32)cccc1C(F)(F)F |  | 14.3% (inactive)
CCCCCCCCCC(=O)N[C@@H](Cc1c[nH]c2ccccc12)C(=O)N[C@H](CC(N)=O)C(=O)N[C@@H](CC(=O)O)C(=O)N[C@@H]1C(=O)NCC(=O)N[C@@H](CCCN)C(=O)N[C@@H](CC(=O)O)C(=O)N[C@H](C)C(=O)N[C@@H](CC(=O)O)C(=O)NCC(=O)N[C@H](CO)C(=O)N[C@@H]([C@@H](C)CC(=O)O)C(=O)N[C@@H](CC(=O)c2ccccc2N)C(=O)O[C@@H]1C |  | 8.1% [at 25.3 µM] (inactive)
CCCCCN(CCC12CC3CC(CC(C3)C1)C2)C(=O)NCCCc1ccncc1 |  | 6.28% (inactive)
O=C1CCC[C@@H]2[C@H]3CCC[N+]4([O-])CCC[C@@H](CN12)[C@@H]34 (some centres undefined) |  | -2.32% (inactive)
C[C@]1(CO)CN(c2cc(C(=O)Nc3ccc4c(c3)-c3c(c(C(N)=O)nn3-c3ccc(F)cc3)CC4)c(Cl)cn2)C[C@@]1(C)CO | 11.2 µM (active) | 
Clc1cccc(-n2nnnc2NCc2ccccc2Oc2ccccn2)c1Cl |  | 20.5% (inactive)
CCCNC(=O)Nc1ccc(Oc2ncnc3cc(OC)c(OC)cc23)cc1Cl |  | 11.3% (inactive)
CNC(=O)c1ccc(N2C(=S)N(c3cnc(C#N)c(C(F)(F)F)c3)C(=O)C23CCC3)cc1F |  | 0.329% (inactive)
C[C@]12CC[C@H](O)CC1=CCC1C2CC[C@]2(C)C(n3cnc4ccccc43)=CCC12 (some centres undefined) |  | 4.33% (inactive)
Clc1cccc(-c2nnnn2Cc2cccnc2)c1Cl |  | -1.97% (inactive)
CC(=O)c1c(C)c2cnc(Nc3ccc(N4CCNCC4)cn3)nc2n(C2CCCC2)c1=O |  | -9.61% [at 6.55 µM] (inactive)
OCc1ccc(-c2ccc(-c3ccc(CO)s3)o2)s1 | 0.355 µM (active) | 
CC(C)c1noc(N2CCC(COc3ccc(-c4ccc(S(C)(=O)=O)cc4)nc3)CC2)n1 |  | -18.5% (inactive)
COc1cc2c(Oc3ccc(NC(=O)C4(C(=O)Nc5ccc(F)cc5)CC4)cc3F)ccnc2cc1OCCCN1CCOCC1 | 28.2 µM (active) | 
